Bioassay records (PubChem)
Only some compounds are listed: those with a hit (about 31% of all), similar ones and a draw of the others.
CYP2C9 activ: human CYP2C9 activators, primary screen, biochemical, luminescence. recombinant CYP2C9, luciferin-H conversion; hits give high values; factor 1 = untreated enzyme, 0 = blocked. activation factor at 5 µM. 96,000 compounds, 1.4% hits;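 active = activation factor of 2 or more for CYP2C9 at a 5 µM dose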;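 note: 0 = sulfaphenazole-blocked wells and 1 = vehicle-only wells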
CYP2C9 inhib: blockers of cytochrome P450 2C9 activity – biochemical, luminescence, ADME assay, primary screen; P11712; CYP2C9 Supersomes, luciferin-H conversion; inhibition, % at 5 µM; 96,000 compounds, 20% hits; AID 777, 2007;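 active = blocking of liver enzyme CYP2C9 beyond about 50% at 5 µM, limit read from the data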
CYP2C19 activ: human CYP2C19 activators, primary screen, biochemical, luminescence | AID 1025, 2008 | 96,000 tested, under 10 active | activation factor at 5 µM | recombinant CYP2C19, luciferin-H EGE luminescence; hits give high values; 0 = fully inhibited enzyme, 1 = untreated enzyme;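 active = activation factor of at least 2 at 5 µM in the primary screen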;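 note: 0 = wells with 2.5 mM tranylcypromine and 1 = vehicle-only wells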
PLAP activator: PLAP enzyme activators, biochemical, luminescence, HTS; AID 696, 2007; purified PLAP enzyme, luminescent substrate read-out; hits give high values; 96,000 compounds, 1.2% hits; activation fold at 20 µM; in the data active = activation fold above about 2
Target sequence (P05187 whole entry, looked up): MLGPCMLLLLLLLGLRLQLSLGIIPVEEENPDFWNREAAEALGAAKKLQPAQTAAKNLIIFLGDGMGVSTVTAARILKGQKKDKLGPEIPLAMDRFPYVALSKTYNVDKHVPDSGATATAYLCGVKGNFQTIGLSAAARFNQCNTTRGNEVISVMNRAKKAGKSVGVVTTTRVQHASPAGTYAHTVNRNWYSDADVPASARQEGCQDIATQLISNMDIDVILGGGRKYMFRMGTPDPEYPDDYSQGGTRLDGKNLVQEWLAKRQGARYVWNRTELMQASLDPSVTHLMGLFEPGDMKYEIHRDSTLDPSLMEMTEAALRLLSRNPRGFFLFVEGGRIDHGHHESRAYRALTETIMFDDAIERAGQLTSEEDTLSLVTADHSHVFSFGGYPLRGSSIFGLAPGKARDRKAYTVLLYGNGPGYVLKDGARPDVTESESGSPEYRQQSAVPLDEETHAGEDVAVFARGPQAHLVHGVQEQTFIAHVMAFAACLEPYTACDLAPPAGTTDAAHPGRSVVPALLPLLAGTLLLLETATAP
CYP2C19 inhib: blockers of cytochrome P450 2C19 activity – biochemical, luminescence, ADME assay, primary screen | CYP2C19 Supersomes, luciferin-H EGE luminescence, 30 min | inhibition, % at 5 µM | 96,000 compounds, 21% hits | AID 778, 2007;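 active = CYP2C19 inhibition above a set limit at 5 µM in the primary screen, cut at about 50% in these data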;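 note: plate controls were negative control wells for no effect and 2.5 mM tranylcypromine positive control for full effect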
* hit, by the source's call; nt = not tested or not shown.

SMILES | CYP2C9 activ | CYP2C9 inhib | CYP2C19 activ | PLAP activator | CYP2C19 inhib
CCOC(=O)C(C)n1cnc2c(oc3ccccc32)c1=O (stereo not given) | 0.8 | 17.7 | 0.9 | 1 | 7.7
O=C(/C=C/c1ccccc1)Nn1cnnc1 | 0.5 | 54.4* | 0.5 | 1 | 53.0*
COCCN1Cc2cccc(C(=O)Nc3cc(C)cc(C)c3)c2C1=O | 0.6 | 38.4 | 1 | 1 | -0.6
Cn1c(-c2ccc(F)cc2)cnc1NCc1ccc(C#N)cc1 | 0.4 | 56.6* | 0.4 | 1 | 64.4*
CC1CCc2cc(F)ccc2N1C(=O)CSc1nnc(-c2cccs2)n1C (stereo not given) | 1.1 | -5.4 | 0.9 | 1.2 | 7.5
CC1=Nc2ccccc2/C1=C\c1nc(-c2ccc(F)cc2)oc1O | 0.9 | 7.5 | 1.1 | 0.7 | -8.0
CCCCCCCC(=O)OC(CN1CCCCC1)CN1CCCC1=O (stereo not given) | 1 | 1.5 | 0.8 | 1.7 | 17.4
CC(Nc1cc(N2CCCC2)ccc1[N+](=O)[O-])c1ccccc1 (stereo not given) | 0.9 | 7.2 | 1 | 1 | -3.8
Cc1ccc(S(=O)(=O)NCC(=O)OCN2C(=O)c3ccccc3C2=O)cc1 | 1.1 | -10.7 | 1 | 0.8 | -1.8
COc1cccc(C2CC(c3c(-c4ccccc4)c4cc(Cl)ccc4[nH]c3=O)=NN2S(C)(=O)=O)c1OC (stereo not given) | 0.5 | 50.6* | 0.8 | 1.7 | 24.5
CCCOc1ccccc1C1NC(=O)NC(C)=C1C(=O)OCCOC (stereo not given) | 0.8 | 21.7 | 0.5 | 1 | 54.0*
Cc1cc(Cl)ccc1OCC(=O)Nc1ccccc1CO | 0.7 | 25.4 | 0.4 | 0.7 | 57.9*
CCOC(=O)NC(=O)COC(=O)Cc1cc(OC)c(OC)c(OC)c1 | 1 | 1.5 | 0.9 | 1.1 | 7.8
O=C1CN(C(=O)COC(=O)CCSc2ccccc2Cl)c2ccccc2N1 | 1.3 | -29.6 | 0.8 | 0.8 | 21.6
CCOC(=O)c1ccc(Oc2nc(NC(C)(C)C)nc(N(C)C)n2)cc1 | 0.1 | 87.5* | 0.2 | 1.7 | 84.0*
CCCn1c(SCC(=O)c2cc(OC)ccc2OC)nnc1-c1ccco1 | 0.5 | 46.3 | 0 | 1.7 | 97.2*
O=C(CCc1nc(-c2cccs2)no1)NCc1ccc(F)cc1Cl | 0.3 | 66.2* | 0.1 | 0.8 | 87.3*
CCC(=O)NC(Nc1cccc(C)n1)(C(F)(F)F)C(F)(F)F | 1 | 1.6 | 1 | 1 | -2.2
COc1ccc(Cc2nnc3c4cnn(C)c4ncn23)cc1 | 0.9 | 10.0 | 0.8 | 1 | 22.2
CCOC(=O)CNC(=O)Cn1cnc2c(nnn2-c2ccc(C)cc2)c1=O | 1.2 | -15.5 | 1.1 | 1 | -8.7
O=C(Cn1nc(C(F)(F)F)c2c1CCCC2)NCCN1CCOCC1 | 0.7 | 26.9 | 0.4 | 0.9 | 63.8*
CCCS(=O)(=O)c1c(S(=O)(=O)CCC)c2c(N)cccn2c1C(=O)c1ccc(F)cc1 | 0.3 | 68.3* | 0.3 | 1.6 | 66.3*
CCOC(=O)Cc1csc(NC(=O)CSc2nnc(C(C)C)n2C)n1 | 1.1 | -12.5 | 1.2 | 1 | -18.0
Cc1ccc2cc(C#N)c(N3CCCC3)nc2c1C | 0.9 | 11.3 | 0.8 | 0.8 | 17.1
Cc1ccc(C=C2C(=O)c3ccccc3C2=O)s1 | 0.5 | 48.0 | 0.9 | 0.9 | 13.0
SMILES | CYP2C9 activ | CYP2C9 inhib | CYP2C19 activ | PLAP activator | CYP2C19 inhib
Cc1nn(Cc2c(F)c(F)c(F)c(F)c2F)c(C)c1NC(=O)c1ccc(COc2ccccc2Cl)cc1 | 1 | 0.4 | 1 | 1 | -2.3
CCCCOC(=O)C1=C(C)NC2=C(C(=O)CCC2)C1c1cc(OC)ccc1OC (stereo not given) | 0.2 | 84.7* | 0.4 | 1.4 | 62.7*
CCOc1cccc(-c2nnc3sc(-c4cc(OC)c(OC)c(OC)c4)nn23)c1 | 0.4 | 62.9* | 0.6 | 1.2 | 36.3
c1ccc(-n2nnnc2-n2cnc3ccccc32)cc1 | 0.6 | 43.8 | 0.2 | 1.1 | 82.2*
Cc1ccc(O)c(-c2cc(C(=O)NCc3ccncc3)[nH]n2)c1 | 0 | 96.2* | 0.3 | 2.9* | 74.7*
CCNC(=O)N1CCOCC1 | 1 | 4.6 | 1 | 0.9 | -0.2
COCCCn1c(SCc2nc3ccccc3c(=O)[nH]2)nc2ccccc2c1=O | 0.3 | 66.6* | 0.6 | 1 | 36.5
O=C(O)c1[nH]c2ccccc2c1NS(=O)(=O)Cc1ccccc1 | 0.7 | 26.7 | 1 | 1.2 | 4.7
COc1ccc(S(=O)(=O)N2CCCCC2)cc1 | 1.4 | -40.6 | 0.7 | 1 | 28.0
Cc1ccc(S(=O)(=O)NNC(=O)c2sc3nc(C)cc(C)c3c2-n2cccc2)cc1 | 0 | 98.9* | 0.2 | 1.7 | 80.6*
COc1ccc(-c2nnc(SCc3ccccc3F)o2)cc1OC | 1.1 | -12.3 | 0.8 | 0.9 | 18.2
COCCN1Cc2cccc(C(=O)NCc3ccccn3)c2C1=O | 0.9 | 13.7 | 0.6 | 1.1 | 43.3
Cn1c(SCC(=O)N2CCOCC2)nnc1-c1cccc(NC(=O)c2ccccc2)c1 | 1 | 1.5 | 1.1 | 1 | -8.8
O=Cc1cn(-c2ccccc2)nc1-c1cc2c(ccc3ccccc32)oc1=O | 1 | 1.3 | 0.8 | 1.1 | 22.2
CCn1c(SCC(=O)c2ccc(OC)cc2)nnc1C(C)NC(=O)c1ccc(OC)cc1 (stereo not given) | 0.8 | 16.8 | 0.7 | 1.3 | 28.0
COc1ccc(OC)c(S(=O)(=O)Nc2ccc(F)cc2)c1 | 1 | 3.2 | 0.5 | 1.1 | 51.7*
CCC1CCCCN1C(=O)CSc1nnc(-c2ccc3c(c2)OCCO3)o1 (stereo not given) | 0.2 | 79.5* | 0 | 1.6 | 99.0*
COc1cccc(/C=N/n2cnc3ccccc32)c1OC | 0.5 | 45.8 | 0.2 | 1 | 83.1*
COc1ccc(S(=O)(=O)Nc2cc(C(=O)NCCC(C)C)ccc2N2CCOCC2)cc1 | 0.4 | 60.6* | 0.5 | 1.3 | 45.5
C=CCSc1nc(Oc2ccccc2)c2sccc2n1 | 0.7 | 34.3 | 0.5 | 1 | 54.0*
CC(=O)Nc1ccc(S(=O)(=O)c2ccc(N)cc2)cc1N | 1.3 | -34.4 | 1 | 1.1 | -4.6
Cc1cc(C)nc(SCCn2c(N3CCC(C)CC3)nc3c2c(=O)n(C)c(=O)n3C)n1 | 1.1 | -8.0 | 1.1 | 1.3 | -5.3
O=C(Cn1nnc2ccccc21)NCc1ccccc1 | 1.1 | -14.5 | 0.8 | 0.9 | 24.0
COc1cccc(C2/C(=C(/O)c3ccccc3)C(=O)C(=O)N2CCCC(=O)O)c1 (stereo not given) | 0.9 | 6.6 | 0.9 | 1 | 9.1
CCc1cc(C(=O)Cc2cnn(-c3ccccc3)c2)c(O)cc1O | 0.8 | 21.6 | 0.4 | 1.2 | 55.2*
SMILES | CYP2C9 activ | CYP2C9 inhib | CYP2C19 activ | PLAP activator | CYP2C19 inhib
O=C(O)CSC1c2ccccc2C(=O)N1Cc1ccccc1 (stereo not given) | 1.2 | -16.0 | 1.1 | 1.2 | -7.8
CC(=O)c1cc(C#N)c(Oc2cccc(C(F)(F)F)c2)nc1C | 0.9 | 10.4 | 0.8 | 1.3 | 16.8
Cc1ccc(-c2nnc3sc(CCc4ccccc4)nn23)cc1 | 0.2 | 76.2* | 0.3 | 0.9 | 65.4*
N#CC1=C(N)NC(SCC(=O)c2ccc(Cl)cc2)=C(C#N)C12CCCC2 | 0 | 97.1* | 0 | 1.1 | 100.4*
COc1ccc(OCCC(=O)OCC(=O)NC(=O)NC(C)(C)C)cc1 | 0.2 | 82.7* | 0.2 | 0.9 | 84.4*
COc1ccc(C2CCCN2C(=O)Nc2cccc(C(C)=O)c2)cc1OC (stereo not given) | 0.8 | 19.8 | 0.9 | 1.1 | 9.6
